From PubChem
Rows were chosen to be rich in hits. Some 3.8% of all compounds tested hit in one or more screens of this group.
tim23-1 inh = tim23-1 yeast growth inhibition | S. cerevisiae tim23-1 growth, BacTiter-Glo luminescence, 24 h | inhibition, % at 20 µM | 330,000 tested, 1.3% active;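 active means growth inhibition of the mutant yeast at or above 50%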;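 further: temperature-sensitive mutant grown at 25 °C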
tim10-1 inh = inhibits growth of tim10-1 mutant yeast. S. cerevisiae tim10-1 ts strain growth, BacTiter-Glo, 24 h. inhibition, % at 20 µM. 330,000 tested, 2.2% active. AID 463190;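 active means inhibition of at least 40%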;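 further: mutant grown at 25 °C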
TIM10 inh = growth inhibitors of TIM10 yeast strain | S. cerevisiae TIM10 strain growth, BacTiter-Glo luminescence, 24 h | inhibition, % at 10 µM | 330,000 tested, 1.4% active | AID 463195;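 active means inhibition of 40% or more at the single tested concentration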;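 further: wild-type TIM10 isogenic control strain grown at permissive 25 °C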
B2AR ag = human beta-2 adrenergic receptor agonism by FAP. AID 504454. response, % (test concentration not listed). Am2.2-beta2AR cells, FAP receptor internalization, flow cytometry. P07550. 340,000 tested, 0.43% active;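 active means response above a set limit, near 3 SD of response in nonfluorescent compounds, cut at about 42% in these data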
Target sequence (P07550 whole entry, looked up): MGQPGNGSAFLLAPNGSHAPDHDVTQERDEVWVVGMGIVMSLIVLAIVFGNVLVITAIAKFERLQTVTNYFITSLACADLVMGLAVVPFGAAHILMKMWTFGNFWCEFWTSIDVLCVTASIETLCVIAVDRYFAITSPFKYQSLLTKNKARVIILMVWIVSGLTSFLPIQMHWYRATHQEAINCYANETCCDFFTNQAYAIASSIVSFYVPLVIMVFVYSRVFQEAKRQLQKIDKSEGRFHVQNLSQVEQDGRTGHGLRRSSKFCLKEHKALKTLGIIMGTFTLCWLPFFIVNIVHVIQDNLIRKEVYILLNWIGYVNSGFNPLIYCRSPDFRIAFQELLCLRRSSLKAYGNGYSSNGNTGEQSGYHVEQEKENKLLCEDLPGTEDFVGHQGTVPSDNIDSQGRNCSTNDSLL
PfHsp90 set2 = reduces growth (ATP signal) of yeast expressing P. falciparum Hsp90. S. cerevisiae expressing PfHsp90, BacTiter-Glo ATP, 48 h; yeast lacking PDR1 and PDR3 efflux regulators. 310,000 tested, 0.32% active. inhibition, % at 9.4 µM;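 active means every replicate shows inhibition above about 80%, whatever the replicate mean, limit read from the data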
tim10-1 conf = confirmation of tim10-1 mutant yeast growth inhibitors; inhibition, % at 20 µM; 7,400 tested, 56% active; shares compounds with tim10-1 inh; AID 463213; S. cerevisiae tim10-1 ts strain growth, BacTiter-Glo, 24 h;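 active means inhibition of yeast growth at or above a set limit in either of two repeat tests at 20 µM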;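 further: tim10-1 mutant grown at permissive 25 °C to find synthetic lethal compounds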
Hits are given with their value; – = inactive; · = no result given.

SMILES	tim23-1 inh	tim10-1 inh	TIM10 inh	B2AR ag	PfHsp90 set2	tim10-1 conf
COc1ccc(C(=O)Nc2ccccc2C(=O)Nc2ccccn2)cc1	–	43.4	–	–	–	–
CCOC(=O)c1c(NC(=O)CSc2nnc(CNc3ccc(OC)cc3)n2C)sc(C)c1C	–	41	–	–	·	–
CN(C)CC1CCC/C(=C\c2ccc(OC(=O)c3ccc(Cl)cc3)cc2)C1=O (stereo not given)	·	·	·	–	–	·
COc1ccc(OC)c2c1cc(C(=O)N[C@@H](C)C(=O)N[C@@H](C(=O)O)c1ccccc1)n2C	–	–	–	–	–	·
Cc1ccc(S(=O)(=O)N2CCCCC2)cc1NC(=O)c1ccncc1	–	–	–	–	–	·
COc1cc2c(cc1NC(=O)Nc1ccc(C)cc1)oc1ccccc12	–	43	–	–	–	41
Cc1cccc(S(=O)Cc2ccc(C(=O)NC3CCN(Cc4ccccc4)CC3)o2)c1 (stereo not given)	–	–	–	–	–	·
Cc1ccc(NC(=O)CN(c2ccc(Cl)cc2)S(=O)(=O)c2cc([N+](=O)[O-])ccc2Cl)c(C)c1	–	44	–	–	–	–
c1ccc(-c2nnn(C34CC5CC(CC(C5)C3)C4)n2)cc1	–	46.6	–	–	–	–
COc1cc(/C=C/C(=O)c2cccc([N+](=O)[O-])c2)cc(OC)c1OC	–	53.5	–	51.7	–	41.2
CCCCN1C(=O)C2(NNc3ccccc3O2)c2ccccc21 (stereo not given)	–	43	–	–	–	–
O=C(Nc1ccc(CN2CCOCC2)cc1)c1ccc(-c2cc(Cl)ccc2Cl)o1	–	44.0	–	–	–	–
Nc1ccc(-c2nc3ccc(N)cc3[nH]2)cc1	–	–	–	–	–	·
Cc1cc(C(=O)Nc2sc(C)c(C)c2C#N)no1	–	42.9	–	–	–	–
COc1ccc(/C=C/C(=O)c2cc3cccc(OC)c3oc2=O)cc1	–	42.5	–	–	–	–
CN(C)CC/C=C1\c2cc(Cl)ccc2Sc2cc(F)c(F)cc21	–	–	–	–	–	·
Cc1noc(C)c1NC(=O)Nc1ccc2c(c1)CC(=O)N([C@H](C)CO)C[C@@H](C)[C@H](CN(C)CC1CCCCC1)O2	–	–	–	–	–	·
O=C1c2ccccc2C(=O)N1CCc1nc2ccccc2c(=O)n1-c1ccccn1	–	48.7	–	–	–	–
O=C(NC(=S)Nc1ccc(N2CCOCC2)cc1)c1cccc(Cl)c1	–	40.6	–	–	–	–
Cc1sc(N/N=C/c2ccco2)nc1-c1ccccc1	–	42.7	–	–	–	–
Cc1ccc2[nH]c(C)c(/C=C/c3cc[n+](C)cc3)c2c1	–	51	–	–	–	–
O=C1CN(Cc2ccccc2)C(=NCc2ccco2)S1	–	45.2	–	–	–	–
COc1ccc(C(C)=O)cc1CSc1ccc(S(=O)(=O)N2CCCCC2)cn1	–	–	–	–	–	·
COc1ccc(C(=O)Nc2ccc(Cl)cc2C(=O)NCc2ccco2)cc1OC	–	43	–	–	–	–
O=C(NCc1ccccc1)c1cccc(NC(=O)C2CCCC2)c1	·	·	·	–	–	·
SMILES	tim23-1 inh	tim10-1 inh	TIM10 inh	B2AR ag	PfHsp90 set2	tim10-1 conf
CCCOC(=O)C1=C(C)NC2=C(C(=O)CCC2)C1c1cccc(OC)c1OC (stereo not given)	–	–	–	–	–	·
COc1cccc(CNC(=O)c2cc(S(=O)(=O)N3CCOCC3)cn2C)c1	–	–	–	–	–	·
CCOC(=O)N1C2c3ccccc3C(c3ccccc32)N1C(=O)OCC	·	·	·	–	–	·
CSc1nnc(-c2cccc(NC(=S)NN)c2)o1	–	49.0	–	73.7	–	–
COc1cc(OC)cc(C(=O)N[C@H](C(=O)OCC(=O)N2CCN(S(=O)(=O)c3ccc(C)cc3)CC2)C(C)C)c1	·	·	·	–	·	·
Cc1ccc(/C=N/Nc2ncc(Cl)cc2Cl)s1	–	42	–	–	–	–
O=C(COc1cccc(Cl)c1)Nc1ccc2c(c1)CCC2	–	–	–	–	–	·
Nc1c(S(=O)(=O)c2cccs2)c2nc3ccccc3nc2n1Cc1ccccc1	–	–	–	–	·	·
O=C(NNC(=S)Nc1ccc(F)cc1)c1ccccc1OC(F)F	–	–	–	–	–	·
